Measurements as given in paper PMC5540273 (PLoS ONE, 2017).
Several values for one entry are separate records, joined by “and”; a condition that tells them apart may be missing. Identical values can stand only once. Like-named read-outs stand apart in the source and are kept apart here.

Legend:
MARK3 = settings: concentration: 1 μM, replicates: in singlicate; n = 1
MARK4 = settings: concentration: 1 μM, replicates: in singlicate, n = 1
MAST1 = settings: concentration: 1 μM, replicates: in singlicate, n = 1
MEK1 = system: T1, MEK1; settings: concentration: 1 μM, replicates: in singlicate, n = 1
T1 construct: gene MAP2K1

MEK2 = system: T2, MEK2; settings: concentration: 1 μM, replicates: in singlicate, n = 1
T2 construct: gene MAP2K2

MEK3 = system: T3, MEK3; settings: concentration: 1 μM, replicates: in singlicate, n = 1
T3 construct: gene MAP2K3

MEK4 = system: T4, MEK4; settings: concentration: 1 μM, replicates: in singlicate, n = 1
T4 construct: gene MAP2K4

MEK5 = system: T5, MEK5; settings: concentration: 1 μM, replicates: in singlicate, n = 1
T5 construct: gene MAP2K5

MEK6 = system: T6, MEK6; settings: concentration: 1 μM, replicates: in singlicate; n = 1
T6 construct: gene MAP2K6

MELK = settings: concentration: 1 μM, replicates: in singlicate, n = 1
MERTK = settings: concentration: 1 μM, replicates: in singlicate; n = 1
MET = settings: concentration: 1 μM, replicates: in singlicate; n = 1
MINK = system: T7, MINK; settings: concentration: 1 μM, replicates: in singlicate, n = 1
T7 construct: gene MINK1

MKK7 = settings: concentration: 1 μM, replicates: in singlicate, n = 1
MKNK1 = settings: concentration: 1 μM, replicates: in singlicate; n = 1
MKNK2 = settings: concentration: 1 μM, replicates: in singlicate, n = 1
MLCK = system: T8, MLCK; settings: concentration: 1 μM, replicates: in singlicate; n = 1
T8 construct: gene MYLK3

MLK1 = system: T9, MLK1; settings: concentration: 1 μM, replicates: in singlicate; n = 1
T9 construct: gene MAP3K9

MLK2 = settings: concentration: 1 μM, replicates: in singlicate, n = 1
MLK3 = settings: concentration: 1 μM, replicates: in singlicate, n = 1
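Note: KINOMEscan kinase panel screen.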

CC(C)N1CCC(n2cnc(-c3ccc(F)cc3)c2-c2ccnc(N)n2)CC1 [SB-223132]
%Inh (MARK3): 14% | %Inh (MARK4): 15% | %Inh (MAST1): 0% | %Inh (MEK1): 0% | %Inh (MEK2): 22% | %Inh (MEK3): 0% | %Inh (MEK4): 0% | %Inh (MEK5): 31% | %Inh (MEK6): 3% | %Inh (MELK): 8% | %Inh (MERTK): 0% | %Inh (MET): 14% | %Inh (MINK): 7% | %Inh (MKK7): 0% | %Inh (MKNK1): 2% | %Inh (MKNK2): 0% | %Inh (MLCK): 0% | %Inh (MLK1): 0% | %Inh (MLK2): 4% | %Inh (MLK3): 0%

Nc1n[nH]c2nnc(-c3ccccc3)cc12 [SB-517389]
%Inh (MARK3): 0% | %Inh (MARK4): 0% | %Inh (MAST1): 0% | %Inh (MEK1): 0% | %Inh (MEK2): 0% | %Inh (MEK3): 0% | %Inh (MEK4): 24% | %Inh (MEK5): 38% | %Inh (MEK6): 0% | %Inh (MELK): 0% | %Inh (MERTK): 13% | %Inh (MET): 0% | %Inh (MINK): 23% | %Inh (MKK7): 0% | %Inh (MKNK1): 77% | %Inh (MKNK2): 12% | %Inh (MLCK): 86% | %Inh (MLK1): 0% | %Inh (MLK2): 0% | %Inh (MLK3): 0%

O=C(Nc1n[nH]c2nc(-c3ccco3)c(Br)cc12)c1ccc(CN2CCCC2)cc1.O=C(O)[C@H](O)[C@@H](O)C(=O)O [SB-742352]
%Inh (MARK3): 0% | %Inh (MARK4): 2% | %Inh (MAST1): 6% | %Inh (MEK1): 0% | %Inh (MEK2): 0% | %Inh (MEK3): 0% | %Inh (MEK4): 0% | %Inh (MEK5): 83% | %Inh (MEK6): 0% | %Inh (MELK): 3% | %Inh (MERTK): 22% | %Inh (MET): 0% | %Inh (MINK): 0% | %Inh (MKK7): 0% | %Inh (MKNK1): 0% | %Inh (MKNK2): 0% | %Inh (MLCK): 69% | %Inh (MLK1): 0% | %Inh (MLK2): 0% | %Inh (MLK3): 10%

Cc1cccc(-c2nc(Nc3ccc4[nH]nnc4c3)c3ccccc3n2)n1 [GW867587]
%Inh (MARK3): 18% | %Inh (MARK4): 3% | %Inh (MAST1): 17% | %Inh (MEK1): 7% | %Inh (MEK2): 16% | %Inh (MEK3): 5% | %Inh (MEK4): 0% | %Inh (MEK5): 19% | %Inh (MEK6): 0% | %Inh (MELK): 0% | %Inh (MERTK): 19% | %Inh (MET): 0% | %Inh (MINK): 0% | %Inh (MKK7): 0% | %Inh (MKNK1): 8% | %Inh (MKNK2): 0% | %Inh (MLCK): 0% | %Inh (MLK1): 0% | %Inh (MLK2): 0% | %Inh (MLK3): 0%

COc1ccc(-c2nc3n(c2-c2ccncc2)CCC3)cc1 [SKF-104493]
%Inh (MARK3): 0% | %Inh (MARK4; 1 µM): 17% and 0% | %Inh (MAST1; 1 µM): 49% and 11% | %Inh (MEK1; 1 µM): 0% and 12% | %Inh (MEK2; 1 µM): 29% and 5% | %Inh (MEK3; 1 µM): 1% and 0% | %Inh (MEK4; 1 µM): 67% and 12% | %Inh (MEK5; 1 µM): 24% and 0% | %Inh (MEK6): 0% | %Inh (MELK; 1 µM): 0% and 15% | %Inh (MERTK): 0% | %Inh (MET): 0% | %Inh (MINK; 1 µM): 5% and 19% | %Inh (MKK7; 1 µM): 14% and 19% | %Inh (MKNK1): 0% | %Inh (MKNK2; 1 µM): 19% and 0% | %Inh (MLCK): 0% | %Inh (MLK1): 0% | %Inh (MLK2; 1 µM): 0% and 4% | %Inh (MLK3; 1 µM): 9% and 24%

C[C@@H]1CCN(C(=O)CO)C[C@@H]1N(C)c1ncnc2[nH]ccc12
%Inh (MARK3): 0% | %Inh (MARK4): 0% | %Inh (MAST1): 5% | %Inh (MEK1): 0% | %Inh (MEK2): 0% | %Inh (MEK3): 0% | %Inh (MEK4): 0% | %Inh (MEK5): 12% | %Inh (MEK6): 3% | %Inh (MELK): 0% | %Inh (MERTK): 0% | %Inh (MET): 0% | %Inh (MINK): 0% | %Inh (MKK7): 0% | %Inh (MKNK1): 0% | %Inh (MKNK2): 0% | %Inh (MLCK): 14% | %Inh (MLK1): 0% | %Inh (MLK2): 35% | %Inh (MLK3): 8%

Clc1cccc(-c2nc(Nc3ccncc3)c3ccccc3n2)c1 [GW873004]
%Inh (MARK3): 32% | %Inh (MARK4): 23% | %Inh (MAST1): 53% | %Inh (MEK1): 10% | %Inh (MEK2): 21% | %Inh (MEK3): 0% | %Inh (MEK4): 0% | %Inh (MEK5): 14% | %Inh (MEK6): 0% | %Inh (MELK): 31% | %Inh (MERTK): 7% | %Inh (MET): 33% | %Inh (MINK): 16% | %Inh (MKK7): 0% | %Inh (MKNK1): 18% | %Inh (MKNK2): 0% | %Inh (MLCK): 0% | %Inh (MLK1): 2% | %Inh (MLK2): 16% | %Inh (MLK3): 0%

COc1ccc(-c2oc3ncnc(N)c3c2-c2ccc(OC)cc2)cc1 [SB-589132]
%Inh (MARK3): 2% | %Inh (MARK4): 0% | %Inh (MAST1): 53% | %Inh (MEK1): 0% | %Inh (MEK2): 0% | %Inh (MEK3): 0% | %Inh (MEK4): 0% | %Inh (MEK5): 88% | %Inh (MEK6): 0% | %Inh (MELK): 8% | %Inh (MERTK): 29% | %Inh (MET): 0% | %Inh (MINK): 0% | %Inh (MKK7): 0% | %Inh (MKNK1): 25% | %Inh (MKNK2): 41% | %Inh (MLCK): 23% | %Inh (MLK1): 0% | %Inh (MLK2): 0% | %Inh (MLK3): 0%

Cn1ccc2ncnc(Nc3ccc(Oc4cccc(Cl)c4)c(Cl)c3)c21
%Inh (MARK3): 0% | %Inh (MARK4): 9% | %Inh (MAST1): 0% | %Inh (MEK1): 29% | %Inh (MEK2): 31% | %Inh (MEK3): 1% | %Inh (MEK4): 17% | %Inh (MEK5): 99.6% | %Inh (MEK6): 27% | %Inh (MELK): 0% | %Inh (MERTK): 13% | %Inh (MET): 2% | %Inh (MINK): 7% | %Inh (MKK7): 0% | %Inh (MKNK1): 16% | %Inh (MKNK2): 0% | %Inh (MLCK): 0% | %Inh (MLK1): 7% | %Inh (MLK2): 15% | %Inh (MLK3): 0%

FC(F)(F)c1ccc(-c2nn3ncccc3c2-c2ccnc(Nc3cccc(C(F)(F)F)c3)n2)cc1 [GW828205]
%Inh (MARK3): 13% | %Inh (MARK4): 0% | %Inh (MAST1): 12% | %Inh (MEK1): 4% | %Inh (MEK2): 28% | %Inh (MEK3): 0% | %Inh (MEK4): 0% | %Inh (MEK5): 4% | %Inh (MEK6): 0% | %Inh (MELK): 0% | %Inh (MERTK): 1% | %Inh (MET): 21% | %Inh (MINK): 12% | %Inh (MKK7): 0% | %Inh (MKNK1): 0% | %Inh (MKNK2): 0% | %Inh (MLCK): 0% | %Inh (MLK1): 4% | %Inh (MLK2): 0% | %Inh (MLK3): 0%
